Results as given in PubChem BioAssay.
Activity calls are given as the source filed them.

Assays:
[1] = tested on: Human papillomavirus type 1a protein E7 (residues 44-93); test: HPV1a E7 fragment binders on microarrays, primary screen, biochemical, small-molecule microarray, residues 44-93, 635 nm fluorescence (AID 1108); details: small-molecule microarray binding, fluorescence 635 nm; higher = more signal;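 note: E7 fragment applied at 1 µg/mL in TBST for 1 h at 4 C; score combines spot fluorescence with its signal to noise ratio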
[2] = modulators of HCV replicon luciferase signal, primary screen, HCV replication inhibitor project, Huh7 cells, luciferase reporter (AID 1109); details: 48 h, higher = more signal;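 note: huh7 hepatoma cells harbouring a luciferase neomycin HCV replicon reporter; luciferase luminescence as measure of HCV replicon replication; test concentration not given here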
[3] = target: Left-right determination factor 2 (Homo sapiens) (UniProt O00292); test: LEFTY2 binders on small-molecule microarrays, primary screen, biochemical, small-molecule microarray, 635 nm fluorescence scan (AID 1110); details: LEFTY2 binding, higher = more signal
[4] = target: Calmodulin-1 (Homo sapiens) (UniProt P0DP23); test: CALM1 binders on microarrays, EGTA buffer, profiling panel, biochemical, small-molecule microarray, Cy5-labelled CALM1 (AID 1111); details: Cy5-CALM1 binding fluorescence, higher = more signal;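 note: labelled calmodulin applied in Tris saline Tween buffer holding calcium plus EGTA and DTT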
[5] = target: Calmodulin-1 (Homo sapiens) (UniProt P0DP23); test: calcium-bound CALM1 binders on microarrays, profiling panel, artefact control for SMM control-protein annotation, biochemical, small-molecule microarray, Cy5-labelled CALM1, plus calcium (AID 1112); details: Cy5-CALM1 binding fluorescence, higher = more signal;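 note: score merges spot fluorescence with signal to noise from triplicate slides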
[6] = small-molecule microarray binders of probe aWnt5a, primary screen, biochemical, biotinylated probe, 635/667 nm fluorescence (AID 1113); details: higher = more signal;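 note: score merges 667 nm fluorescence intensity with signal-to-noise per printed feature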
[7] = small-molecule microarray binders of probe aShh, primary screen, biochemical, biotinylated probe, 635/667 nm fluorescence (AID 1114); details: higher = more signal;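 note: probe is biotin-labelled aShh protein from a stem cell growth factor screen; measures binding of labelled protein to compounds printed on the slide; score merges feature fluorescence at 667 nm with signal-to-noise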
[8] = small-molecule microarray binders of probe aNog, primary screen, biochemical, biotinylated probe, 635/667 nm fluorescence (AID 1115); details: higher = more signal;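 note: probe is biotinylated aNog protein used at 0.15 µg/mL for 1 h at 4 C; z-score combines 667 nm fluorescence of each spot with its signal to noise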
[9] = target: Torsin-1A-interacting protein 1 (Homo sapiens) (UniProt Q5JTV8); test: LAP1 binders from COS7 cell lysate, primary screen, small-molecule microarray, 635/667 nm fluorescence (AID 1116); details: COS7-hLAP1 lysate binding, 635 nm fluorescence, higher = more signal
[10] = target: Alpha-bungarotoxin (Bungarus multicinctus) (UniProt P60615); test: alpha-bungarotoxin binders on microarray, profiling panel, artefact control for SMM control protein annotation, biochemical, small-molecule microarray, Alexa647 label, 635/667 nm fluorescence (AID 1117); details: alpha-BTX-A647 binding fluorescence, higher = more signal
Albumin (Bos taurus) = Albumin (Bos taurus) (UniProt P02769); test: bovine serum albumin binders on microarray, profiling panel, artefact control for SMM control protein annotation, biochemical, small-molecule microarray, Alexa647 label, 635/667 nm fluorescence (AID 1118); details: BSA-A647 binding, fluorescence 635 nm, higher = more signal;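 note: score merges 667 nm emission intensity and signal-to-noise per printed compound spot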
[11] = small-molecule microarray binders of probe aXIP, primary screen, biochemical, NeuroSMM set, 635/667 nm fluorescence (AID 1119); details: higher = more signal, called active from +8 up or from −8 down;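 note: probe is the protein aXip251-270 applied at 1 µg/mL to compound-printed slides; binding of probe to printed compounds measured as 667 nm fluorescence plus signal to noise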
[12] = small-molecule binders of probe aNOTCH3, primary screen, biochemical, small-molecule microarray, 635/667 nm fluorescence (AID 1120); details: higher = more signal;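 note: probe is a biotin-tagged antibody raised against NOTCH3 rather than NOTCH3 protein; score merges spot fluorescence near 667 nm with spot signal to noise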
[13] = small-molecule binders of probe aNOTCH2, primary screen, biochemical, small-molecule microarray, 635/667 nm fluorescence (AID 1121); details: higher = more signal;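 note: score merges feature fluorescence read at 667 nm with its signal to noise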
[14] = target: Carbonic anhydrase 2 (Homo sapiens) (UniProt P00918); test: CAII small-molecule binders, profiling panel, biochemical, small-molecule microarray, Alexa647-labelled CAII (AID 1122); details: CAII-A647 binding fluorescence, higher = more signal
[15] = COS7 lysate on small-molecule microarray, probe aHis, 635 nm (AID 1123); details: COS7 cell lysate, fluorescence, higher = more signal;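 note: z-score combines 667nm fluorescence intensity with signal-to-noise per printed compound spot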
[16] = compound binding in COS7 lysate, probe aLAP1, primary screen, cell lysate, small-molecule microarray (AID 1124); details: probe aLAP1, fluorescence, higher = more signal;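 note: lysate comes from COS7 cells expressing LAP1 and is applied at 0.3 µg/mL; score merges spot fluorescence near 667 nm with signal-to-noise over triplicate slides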
Sam68 (KHDRBS1) = test: Sam68 small-molecule binders, primary screen, biochemical, small-molecule microarray, 635 nm fluorescence (AID 1125); details: small-molecule microarray binding, higher = more signal;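 note: score merges 667 nm channel intensity with signal to noise over triplicate slides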
[17] = tested on: Chordin-like protein 2 (CHRDL2); test: CHRDL2 small-molecule binders, primary screen, biochemical, small-molecule microarray, 635 nm fluorescence (AID 1126); details: small-molecule microarray binding, fluorescence 635 nm; higher = more signal;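 note: printed compound slides probed with Chrdl2 protein at 4 µg/mL for 1 h at 4 C; score merges 667 nm emission intensity with signal to noise over three replicate slides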
[18] = target: Concanavalin-A (Canavalia ensiformis) (UniProt P02866); test: ConA small-molecule binders, primary screen, artefact control for SMM control protein annotation, biochemical, small-molecule microarray, Alexa647 label, 635 nm (AID 1127); details: ConA-A647 binding fluorescence, higher = more signal;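 note: z combines 667 nm emission intensity with signal-to-noise across three replicate slides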
Concanavalin-A (Canavalia ensiformis), sequence (P02866 whole entry, looked up): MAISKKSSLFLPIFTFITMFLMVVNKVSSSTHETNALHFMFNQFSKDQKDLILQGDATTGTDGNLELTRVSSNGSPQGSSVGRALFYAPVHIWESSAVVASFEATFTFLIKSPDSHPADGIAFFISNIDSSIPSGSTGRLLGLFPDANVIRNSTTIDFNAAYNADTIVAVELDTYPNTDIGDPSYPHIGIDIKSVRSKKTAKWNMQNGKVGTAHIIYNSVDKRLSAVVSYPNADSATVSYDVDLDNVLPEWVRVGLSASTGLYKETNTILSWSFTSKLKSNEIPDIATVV

Left-right determination factor 2 (Homo sapiens), sequence (O00292 whole entry, looked up): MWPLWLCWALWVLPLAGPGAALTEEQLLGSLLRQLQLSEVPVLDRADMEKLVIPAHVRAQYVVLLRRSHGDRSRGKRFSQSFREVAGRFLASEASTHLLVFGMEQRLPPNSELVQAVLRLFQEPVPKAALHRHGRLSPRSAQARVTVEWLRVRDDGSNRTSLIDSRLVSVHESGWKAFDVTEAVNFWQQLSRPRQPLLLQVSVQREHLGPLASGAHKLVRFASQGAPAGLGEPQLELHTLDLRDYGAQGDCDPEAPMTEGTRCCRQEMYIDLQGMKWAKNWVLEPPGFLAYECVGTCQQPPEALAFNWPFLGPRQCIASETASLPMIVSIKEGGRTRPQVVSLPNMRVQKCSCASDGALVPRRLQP
Alpha-bungarotoxin (Bungarus multicinctus), sequence (P60615 whole entry, looked up): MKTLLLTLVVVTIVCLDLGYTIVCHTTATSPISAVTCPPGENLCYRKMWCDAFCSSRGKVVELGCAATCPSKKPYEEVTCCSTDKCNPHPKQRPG
Torsin-1A-interacting protein 1 (Homo sapiens), sequence (Q5JTV8 whole entry, looked up): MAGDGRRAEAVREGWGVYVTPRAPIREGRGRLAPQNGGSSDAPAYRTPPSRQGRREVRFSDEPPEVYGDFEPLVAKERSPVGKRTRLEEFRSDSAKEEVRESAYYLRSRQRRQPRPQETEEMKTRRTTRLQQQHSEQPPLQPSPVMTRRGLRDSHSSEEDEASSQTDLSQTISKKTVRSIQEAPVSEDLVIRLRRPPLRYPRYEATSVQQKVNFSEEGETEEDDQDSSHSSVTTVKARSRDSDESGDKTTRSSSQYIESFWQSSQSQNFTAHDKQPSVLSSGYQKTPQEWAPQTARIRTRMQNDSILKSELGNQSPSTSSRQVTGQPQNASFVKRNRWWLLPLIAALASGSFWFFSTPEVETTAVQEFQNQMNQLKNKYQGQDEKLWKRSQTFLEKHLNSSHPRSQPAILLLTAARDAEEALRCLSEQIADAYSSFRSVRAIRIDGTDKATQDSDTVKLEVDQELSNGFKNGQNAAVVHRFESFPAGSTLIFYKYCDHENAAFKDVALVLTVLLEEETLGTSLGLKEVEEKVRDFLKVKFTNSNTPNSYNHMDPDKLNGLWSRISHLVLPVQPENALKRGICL
Albumin (Bos taurus), sequence (P02769 whole entry, looked up): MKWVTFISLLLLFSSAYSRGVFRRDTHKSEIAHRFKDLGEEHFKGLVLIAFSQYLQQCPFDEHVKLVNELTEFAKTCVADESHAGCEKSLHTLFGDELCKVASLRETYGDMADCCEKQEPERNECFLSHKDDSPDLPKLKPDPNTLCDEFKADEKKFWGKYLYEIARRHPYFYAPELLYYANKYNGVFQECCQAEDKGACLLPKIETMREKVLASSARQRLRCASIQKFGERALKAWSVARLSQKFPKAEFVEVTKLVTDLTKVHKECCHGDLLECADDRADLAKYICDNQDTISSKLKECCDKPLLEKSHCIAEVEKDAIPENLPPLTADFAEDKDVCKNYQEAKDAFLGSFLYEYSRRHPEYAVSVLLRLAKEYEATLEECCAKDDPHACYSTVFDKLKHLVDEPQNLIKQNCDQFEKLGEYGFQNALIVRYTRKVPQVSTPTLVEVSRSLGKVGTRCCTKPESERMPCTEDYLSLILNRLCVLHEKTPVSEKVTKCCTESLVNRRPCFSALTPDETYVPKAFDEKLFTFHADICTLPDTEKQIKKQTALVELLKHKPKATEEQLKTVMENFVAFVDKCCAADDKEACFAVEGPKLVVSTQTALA

SMILES | composite z-score [1] | z-score [2] | composite z-score [3] | composite z-score [4] | composite z-score [5] | composite z-score [6] | composite z-score [7] | composite z-score [8] | composite z-score [9] | composite z-score [10] | composite z-score (Albumin (Bos taurus)) | composite Z-score [11] | composite z-score [12] | composite z-score [13] | composite z-score [14] | composite z-score [15] | composite z-score [16] | composite z-score (Sam68 (KHDRBS1)) | composite z-score [17] | composite z-score [18]
C=CCN1Cc2ccccc2C[C@@]2(COC(c3ccc(OCCCO)cc3)=N2)C1=O | 1.42 | -0.908 | 0.588 | 0.175 | -0.583 | 0.0633 | 0.13 | 0.373 | 1.33 | 0.34 | -0.476 | 0.0425 (inactive) | 0.0596 | 0.0965 | 0.598 | 2.14 | 0.547 | 0.811 | 1.12 | 0.85
COc1c(C)cc(-c2cc3c(c(-c4ccccc4)n2)[Si](C(C)C)(C(C)C)O[C@H]3c2ccccc2)cc1C | -0.217 | -0.526 | -0.009 | -0.0867 | -0.24 | -0.006 | -0.147 | -0.482 | 0.38 | 0.614 | -0.102 | -0.322 (inactive) | -0.0343 | -0.154 | -0.0516 | 0.0732 | -0.325 | 0.111 | 0.613 | 0.124
C#C[C@H]1Oc2ccccc2S(=O)(=O)N2CCC[C@@H]12 | -0.137 | -0.871 | 0.533 | -0.982 | -0.495 | -0.169 | 0.0815 | -0.1 | 0.0849 | -0.288 | -1.3 | -0.0662 (inactive) | 0.0026 | -0.0548 | -0.156 | -0.117 | 0.0504 | -0.399 | 0.839 | -1.55
COCCCNC(=O)[C@]1(Cc2ccccc2N=[N+]=[N-])N=C(c2ccc(OCCCO)cc2)O[C@@H]1c1ccccc1CN=[N+]=[N-] | 1.45 | -3.09 | 0.331 | 1.5 | 0.813 | 0.0952 | 0.496 | 0.555 | 1.39 | 1.01 | 0.522 | 0.0955 (inactive) | 0.523 | 0.202 | 0.398 | 2.51 | 0.561 | 1.12 | 0.228 | 1.13
CCCNC(=O)[C@@]1(c2ccc([N+](=O)[O-])cc2)CC(=O)N(CC23CC4CC(CC(C4)C2)C3)[C@@H]1c1ccc(CO)cc1I | 0.0836 | -3.32 | 0.152 | 0.838 | 0.94 | -0.0303 | 0.166 | 0.431 | -0.421 | 0.695 | 0.41 | 0.609 (inactive) | 0.216 | 0.126 | 0.118 | 1.33 | 0.137 | 0.974 | -0.366 | 0.519
C=C(C(=O)CC[C@@H](OC(=O)c1cccnc1)c1ccc(OCCO)cc1)C(C)C | 0.16 | -4.49 | 0.286 | -0.277 | -1.85 | -0.0145 | -0.0035 | -0.0863 | 2.09 | 0.46 | -0.541 | -0.471 (inactive) | 0.123 | -0.179 | 0.0384 | -0.266 | 0.354 | 0.921 | 0.606 | 0.303
C=CCN1Cc2ccccc2C[C@]2(N=C(c3ccc(OCCCO)cc3)O[C@@H]2c2ccccc2)C1=O | 1.18 | -2.51 | 0.915 | 0.054 | -0.83 | -0.006 | -0.0119 | 0.838 | 2.68 | 1.03 | 0.025 | 0.862 (inactive) | 0.0276 | 0.101 | 0.605 | 2.42 | 0.75 | 1.3 | 1.14 | 1.18
O=C1O[C@@H](c2ccccc2)[C@@H](c2ccccc2)N2[C@@H](c3ccc(O)cc3)[C@]3(C(=O)Nc4ccc(C#CCCO)cc43)[C@@H](C(=O)O)[C@H]12 | 0.449 | 0.386 | -0.233 | 2.19 | 0.933 | 0.485 | 0.86 | 2.63 | 1.66 | 2.14 | 0.323 | 0.674 (inactive) | 1.05 | 0.734 | 0.653 | 2.34 | 0.734 | 0.872 | 0.434 | 1.03
CCCCCCCCCCC(O)C1C=CC2C(=O)N(c3ccccc3)C(=O)C2N1Nc1ccc([N+](=O)[O-])cc1 (stereo not given) | 1.41 | -2.47 | -0.193 | 1.01 | 0.496 | -0.0263 | -0.0146 | 1.1 | -0.105 | 1 | 0.804 | 0.568 (inactive) | 0.216 | -0.0984 | 0.594 | 1.63 | 0.109 | 1.31 | -0.301 | 1.05
CN(C)CCCN1C(=O)[C@@]2(c3ccc([N+](=O)[O-])cc3)CC(=O)N(C3CCCCC3)[C@@H]2c2ccc(CO)cc21 | -0.274 | -0.493 | 0.0478 | -0.126 | -0.361 | -0.104 | -0.304 | -0.118 | -1.4 | 0.25 | -0.4 | 0.0831 (inactive) | -0.0665 | -0.0455 | -0.622 | -0.317 | -0.233 | -0.395 | -0.137 | 0.209
COCCOC(=O)N1C(=O)[C@@]2(c3ccccc31)[C@H](C(=O)N1CCCCCCC1)[C@H]1C(=O)O[C@H](c3ccccc3)[C@H](c3ccccc3)N1[C@@H]2c1ccccc1OCCO | 1.36 | -1.78 | 0.941 | 2.43 | 1.43 | 0.883 | 2.65 | 2.48 | 4.19 | 2.36 | 0.911 | 3.89 (inactive) | 1.5 | 0.699 | 0.838 | 3.32 | 1.19 | 1.29 | 1.32 | 1.2
